Changes are numbered by the printed parent chain.
Assays:
Assay in all cases: PBM; 200 nM protein, PBS
Settings in all cases: dsDNA, one strand shown
HOXB9 [1] = molecular target: HOXB9 (Homo sapiens, UniProt P17482 171-250, T197M)
HOXB9 [2] = molecular target: HOXB9 (Homo sapiens, UniProt P17482 171-250)
HOXB9 [3] = molecular target: HOXB9 (Homo sapiens, UniProt P17482 171-250, R186Q)
NKX3-2 [4] = molecular target: NKX3-2 (Homo sapiens, UniProt P78367 192-278, P234S)
NKX3-2 [5] = molecular target: NKX3-2 (Homo sapiens, UniProt P78367 192-278)
SIX6 [6] = molecular target: T1, SIX6 (Homo sapiens, UniProt O95475 114-200, L167I)
T1 sequence: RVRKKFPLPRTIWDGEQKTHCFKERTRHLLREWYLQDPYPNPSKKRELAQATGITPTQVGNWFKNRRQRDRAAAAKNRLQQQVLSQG

HOXA4 [7] = molecular target: HOXA4 (Homo sapiens, UniProt Q00056 201-287, W262R)
SIX6 [8] = molecular target: T2, SIX6 (Homo sapiens, UniProt O95475 114-200, L143V)
T2 sequence: T1 sequence with L30V, I54L

SIX6 [9] = molecular target: T3, SIX6 (Homo sapiens, UniProt O95475 114-200, H141N)
T3 sequence: T1 sequence with H28N, I54L

SIX6 [10] = molecular target: T4, SIX6 (Homo sapiens, UniProt O95475 114-200, T165P)
T4 sequence: T1 sequence with T52P, I54L

SIX6 [11] = molecular target: T5, SIX6 (Homo sapiens, UniProt O95475 114-200, L167M)
T5 sequence: T1 sequence with I54M

SIX6 [12] = molecular target: T6, SIX6 (Homo sapiens, UniProt O95475 114-200, L143M)
T6 sequence: T1 sequence with L30M, I54L

SIX6 [13] = molecular target: T7, SIX6 (Homo sapiens, UniProt O95475 114-200, L143I)
T7 sequence: T1 sequence with L30I, I54L

SIX6 [14] = molecular target: T8, SIX6 (Homo sapiens, UniProt O95475 114-200, T165G)
T8 sequence: T1 sequence with T52G, I54L

HOXA4 [15] = molecular target: HOXA4 (Homo sapiens, UniProt Q00056 201-287, R217L)
SIX6 [16] = molecular target: T9, SIX6 (Homo sapiens, UniProt O95475 114-200, T139Q)
T9 sequence: T1 sequence with T26Q, I54L

SIX6 [17] = molecular target: T10, SIX6 (Homo sapiens, UniProt O95475 114-200, T165A)
T10 sequence: T1 sequence with T52A, I54L

HOXA4 [18] = molecular target: HOXA4 (Homo sapiens, UniProt Q00056 201-287)
SIX6 [19] = molecular target: T11, SIX6 (Homo sapiens, UniProt O95475 114-200, L167V)
T11 sequence: T1 sequence with I54V

SIX6 [20] = molecular target: T12, SIX6 (Homo sapiens, UniProt O95475 114-200)
T12 sequence: T1 sequence with I54L

SIX6 [21] = molecular target: T13, SIX6 (Homo sapiens, UniProt O95475 114-200, T165I)
T13 sequence: T1 sequence with T52I, I54L

ALX1 [22] = molecular target: ALX1 (Homo sapiens, UniProt Q15699 118-204, L144V)
HOXD13 [23] = molecular target: HOXD13 (Homo sapiens, UniProt P35453 263-343, T313R)
ALX1 [24] = molecular target: ALX1 (Homo sapiens, UniProt Q15699 118-204, L144R)
HOXD13 [25] = molecular target: HOXD13 (Homo sapiens, UniProt P35453 263-343)
HOXD13 [26] = molecular target: HOXD13 (Homo sapiens, UniProt P35453 263-343, T313A)
ALX1 [27] = molecular target: ALX1 (Homo sapiens, UniProt Q15699 118-204)
HOXA4 [28] = molecular target: HOXA4 (Homo sapiens, UniProt Q00056 201-287, W262F)
Chain of HOXA4 (Homo sapiens, UniProt Q00056 201-287, W262F) (Q00056 201-287 W262F): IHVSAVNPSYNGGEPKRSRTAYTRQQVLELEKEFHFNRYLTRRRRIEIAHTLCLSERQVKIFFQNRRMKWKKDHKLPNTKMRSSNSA

Chain of HOXB9 (Homo sapiens, UniProt P17482 171-250, T197M) (P17482 171-250 T197M): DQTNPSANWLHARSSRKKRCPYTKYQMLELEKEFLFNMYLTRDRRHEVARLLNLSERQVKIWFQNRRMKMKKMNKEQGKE
Chain of HOXB9 (Homo sapiens, UniProt P17482 171-250, R186Q) (P17482 171-250 R186Q): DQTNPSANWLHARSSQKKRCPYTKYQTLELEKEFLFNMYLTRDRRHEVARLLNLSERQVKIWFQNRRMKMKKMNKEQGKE
Chain of HOXB9 (Homo sapiens, UniProt P17482 171-250) (P17482 171-250): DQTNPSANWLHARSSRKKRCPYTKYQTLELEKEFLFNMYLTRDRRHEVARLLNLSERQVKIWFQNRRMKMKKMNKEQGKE
Chain of HOXA4 (Homo sapiens, UniProt Q00056 201-287, W262R) (Q00056 201-287 W262R): as the sequence (Q00056 201-287 W262F) above, with F62R counted along it
Chain of HOXA4 (Homo sapiens, UniProt Q00056 201-287) (Q00056 201-287): as the sequence (Q00056 201-287 W262F) above, with F62W counted along it
Chain of HOXA4 (Homo sapiens, UniProt Q00056 201-287, R217L) (Q00056 201-287 R217L): as the sequence (Q00056 201-287 W262F) above, with R17L, F62W counted along it
Chain of NKX3-2 (Homo sapiens, UniProt P78367 192-278, P234S) (P78367 192-278 P234S): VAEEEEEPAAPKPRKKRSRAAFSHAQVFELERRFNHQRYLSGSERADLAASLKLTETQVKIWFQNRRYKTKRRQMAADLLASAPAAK
Chain of ALX1 (Homo sapiens, UniProt Q15699 118-204, L144R) (Q15699 118-204 L144R): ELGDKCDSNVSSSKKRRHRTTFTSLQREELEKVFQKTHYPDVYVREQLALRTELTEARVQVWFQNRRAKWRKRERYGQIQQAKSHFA
Chain of HOXD13 (Homo sapiens, UniProt P35453 263-343) (P35453 263-343): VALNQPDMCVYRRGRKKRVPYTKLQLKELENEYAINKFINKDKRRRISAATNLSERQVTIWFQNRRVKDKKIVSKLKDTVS
Chain of NKX3-2 (Homo sapiens, UniProt P78367 192-278) (P78367 192-278): as the sequence (P78367 192-278 P234S) above, with S43P counted along it
Chain of ALX1 (Homo sapiens, UniProt Q15699 118-204) (Q15699 118-204): as the sequence (Q15699 118-204 L144R) above, with R27L counted along it
Chain of HOXD13 (Homo sapiens, UniProt P35453 263-343, T313R) (P35453 263-343 T313R): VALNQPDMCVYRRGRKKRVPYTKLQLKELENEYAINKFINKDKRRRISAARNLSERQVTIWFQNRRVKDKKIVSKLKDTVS
Chain of ALX1 (Homo sapiens, UniProt Q15699 118-204, L144V) (Q15699 118-204 L144V): as the sequence (Q15699 118-204 L144R) above, with R27V counted along it
Chain of HOXD13 (Homo sapiens, UniProt P35453 263-343, T313A) (P35453 263-343 T313A): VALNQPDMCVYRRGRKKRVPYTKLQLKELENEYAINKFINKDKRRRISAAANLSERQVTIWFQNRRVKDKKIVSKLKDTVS

CGGCGCCA
binding signal (HOXB9 [1]): 8.53 upbm affinity estimate (log intensity, higher = more binding, comparable within an allelic series) | binding signal (HOXB9 [2]): 8.36 upbm affinity estimate (log intensity, higher = more binding, comparable within an allelic series) | binding signal (HOXB9 [3]): 8.51 upbm affinity estimate (log intensity, higher = more binding, comparable within an allelic series)

GAGCGCAA
binding signal (HOXB9 [1]): 8.55 upbm affinity estimate (log intensity, higher = more binding, comparable within an allelic series) | binding signal (HOXB9 [2]): 8.29 upbm affinity estimate (log intensity, higher = more binding, comparable within an allelic series) | binding signal (HOXB9 [3]): 8.48 upbm affinity estimate (log intensity, higher = more binding, comparable within an allelic series)

ACCGGCCT
binding signal (HOXB9 [1]): 8.37 upbm affinity estimate (log intensity, higher = more binding, comparable within an allelic series) | binding signal (HOXB9 [2]): 8.52 upbm affinity estimate (log intensity, higher = more binding, comparable within an allelic series) | binding signal (HOXB9 [3]): 8.47 upbm affinity estimate (log intensity, higher = more binding, comparable within an allelic series) | binding signal (NKX3-2 [4]): 10.6 upbm affinity estimate (log intensity, higher = more binding, comparable within an allelic series) | binding signal (NKX3-2 [5]): 10.5 upbm affinity estimate (log intensity, higher = more binding, comparable within an allelic series)

GGAGCTAC
binding signal (HOXB9 [1]): 8.61 upbm affinity estimate (log intensity, higher = more binding, comparable within an allelic series) | binding signal (HOXB9 [2]): 8.26 upbm affinity estimate (log intensity, higher = more binding, comparable within an allelic series) | binding signal (HOXB9 [3]): 8.53 upbm affinity estimate (log intensity, higher = more binding, comparable within an allelic series)

CGTGGCTC
binding signal (HOXB9 [1]): 8.5 upbm affinity estimate (log intensity, higher = more binding, comparable within an allelic series) | binding signal (HOXB9 [2]): 8.18 upbm affinity estimate (log intensity, higher = more binding, comparable within an allelic series) | binding signal (HOXB9 [3]): 8.26 upbm affinity estimate (log intensity, higher = more binding, comparable within an allelic series)

CCCGTCTC
binding signal (HOXB9 [1]): 8.46 upbm affinity estimate (log intensity, higher = more binding, comparable within an allelic series) | binding signal (HOXB9 [2]): 8.32 upbm affinity estimate (log intensity, higher = more binding, comparable within an allelic series) | binding signal (HOXB9 [3]): 8.4 upbm affinity estimate (log intensity, higher = more binding, comparable within an allelic series)

GTATCATA
binding signal (SIX6 [6]): 11.5 upbm affinity estimate (log intensity, higher = more binding, comparable within an allelic series) | binding signal (HOXA4 [7]): 10.3 upbm affinity estimate (log intensity, higher = more binding, comparable within an allelic series) | binding signal (SIX6 [8]): 10.5 upbm affinity estimate (log intensity, higher = more binding, comparable within an allelic series) | binding signal (SIX6 [9]): 11.5 upbm affinity estimate (log intensity, higher = more binding, comparable within an allelic series) | binding signal (SIX6 [10]): 9.93 upbm affinity estimate (log intensity, higher = more binding, comparable within an allelic series) | binding signal (SIX6 [11]): 10.8 upbm affinity estimate (log intensity, higher = more binding, comparable within an allelic series) | binding signal (SIX6 [12]): 11.2 upbm affinity estimate (log intensity, higher = more binding, comparable within an allelic series) | binding signal (SIX6 [13]): 10.6 upbm affinity estimate (log intensity, higher = more binding, comparable within an allelic series) | binding signal (SIX6 [14]): 11.5 upbm affinity estimate (log intensity, higher = more binding, comparable within an allelic series) | binding signal (HOXA4 [15]): 10.6 upbm affinity estimate (log intensity, higher = more binding, comparable within an allelic series) | binding signal (SIX6 [16]): 11.3 upbm affinity estimate (log intensity, higher = more binding, comparable within an allelic series) | binding signal (SIX6 [17]): 11.4 upbm affinity estimate (log intensity, higher = more binding, comparable within an allelic series) | binding signal (HOXA4 [18]): 11 upbm affinity estimate (log intensity, higher = more binding, comparable within an allelic series) | binding signal (SIX6 [19]): 11.3 upbm affinity estimate (log intensity, higher = more binding, comparable within an allelic series) | binding signal (SIX6 [20]): 11.2 upbm affinity estimate (log intensity, higher = more binding, comparable within an allelic series) | binding signal (SIX6 [21]): 11.3 upbm affinity estimate (log intensity, higher = more binding, comparable within an allelic series)

CGGGCCGC
binding signal (SIX6 [6]): 9.03 upbm affinity estimate (log intensity, higher = more binding, comparable within an allelic series) | binding signal (SIX6 [8]): 8.81 upbm affinity estimate (log intensity, higher = more binding, comparable within an allelic series) | binding signal (SIX6 [9]): 9.05 upbm affinity estimate (log intensity, higher = more binding, comparable within an allelic series) | binding signal (SIX6 [10]): 8.75 upbm affinity estimate (log intensity, higher = more binding, comparable within an allelic series) | binding signal (SIX6 [11]): 8.94 upbm affinity estimate (log intensity, higher = more binding, comparable within an allelic series) | binding signal (SIX6 [12]): 8.95 upbm affinity estimate (log intensity, higher = more binding, comparable within an allelic series) | binding signal (SIX6 [13]): 8.91 upbm affinity estimate (log intensity, higher = more binding, comparable within an allelic series) | binding signal (SIX6 [14]): 8.87 upbm affinity estimate (log intensity, higher = more binding, comparable within an allelic series) | binding signal (SIX6 [16]): 8.94 upbm affinity estimate (log intensity, higher = more binding, comparable within an allelic series) | binding signal (ALX1 [22]): 6.4 upbm affinity estimate (log intensity, higher = more binding, comparable within an allelic series) | binding signal (HOXD13 [23]): 9.48 upbm affinity estimate (log intensity, higher = more binding, comparable within an allelic series) | binding signal (SIX6 [17]): 9.01 upbm affinity estimate (log intensity, higher = more binding, comparable within an allelic series) | binding signal (ALX1 [24]): 6.44 upbm affinity estimate (log intensity, higher = more binding, comparable within an allelic series) | binding signal (HOXD13 [25]): 9.34 upbm affinity estimate (log intensity, higher = more binding, comparable within an allelic series) | binding signal (SIX6 [19]): 8.94 upbm affinity estimate (log intensity, higher = more binding, comparable within an allelic series) | binding signal (SIX6 [20]): 9.02 upbm affinity estimate (log intensity, higher = more binding, comparable within an allelic series) | binding signal (SIX6 [21]): 8.91 upbm affinity estimate (log intensity, higher = more binding, comparable within an allelic series) | binding signal (HOXD13 [26]): 9.63 upbm affinity estimate (log intensity, higher = more binding, comparable within an allelic series) | binding signal (ALX1 [27]): 6.51 upbm affinity estimate (log intensity, higher = more binding, comparable within an allelic series)

CGGCTTCC
binding signal (SIX6 [6]): 9 upbm affinity estimate (log intensity, higher = more binding, comparable within an allelic series) | binding signal (HOXA4 [7]): 9.74 upbm affinity estimate (log intensity, higher = more binding, comparable within an allelic series) | binding signal (SIX6 [8]): 8.76 upbm affinity estimate (log intensity, higher = more binding, comparable within an allelic series) | binding signal (SIX6 [9]): 8.87 upbm affinity estimate (log intensity, higher = more binding, comparable within an allelic series) | binding signal (SIX6 [10]): 8.79 upbm affinity estimate (log intensity, higher = more binding, comparable within an allelic series) | binding signal (SIX6 [11]): 8.83 upbm affinity estimate (log intensity, higher = more binding, comparable within an allelic series) | binding signal (SIX6 [12]): 9 upbm affinity estimate (log intensity, higher = more binding, comparable within an allelic series) | binding signal (SIX6 [13]): 8.88 upbm affinity estimate (log intensity, higher = more binding, comparable within an allelic series) | binding signal (SIX6 [14]): 9 upbm affinity estimate (log intensity, higher = more binding, comparable within an allelic series) | binding signal (HOXA4 [15]): 9.5 upbm affinity estimate (log intensity, higher = more binding, comparable within an allelic series) | binding signal (SIX6 [16]): 9.03 upbm affinity estimate (log intensity, higher = more binding, comparable within an allelic series) | binding signal (SIX6 [17]): 8.96 upbm affinity estimate (log intensity, higher = more binding, comparable within an allelic series) | binding signal (HOXA4 [18]): 9.53 upbm affinity estimate (log intensity, higher = more binding, comparable within an allelic series) | binding signal (SIX6 [19]): 8.89 upbm affinity estimate (log intensity, higher = more binding, comparable within an allelic series) | binding signal (SIX6 [20]): 8.96 upbm affinity estimate (log intensity, higher = more binding, comparable within an allelic series) | binding signal (SIX6 [21]): 8.91 upbm affinity estimate (log intensity, higher = more binding, comparable within an allelic series) | binding signal (HOXA4 [28]): 9.63 upbm affinity estimate (log intensity, higher = more binding, comparable within an allelic series)
